Reference: paper PMC5700166
Numbering of substitutions follows the chain as printed.

Tests used:
Assay in all cases: protein-binding microarray (PBM); PBM: ~300 nM protein, 6 mM HEPES pH 7.8, 80 mM KCl, 0.5 mM EDTA, 0.5 mM EGTA, 6% glycerol, 35 ng/ul poly-dIdC, 1% milk, 1 h, room temperature; Ap Aiptasia and Nv Nematostella (sea anemones) / Co Capsaspora / Aq Amphimedon (sponge) / Dm Drosophila / Hu human; RHD is the Rel homology domain; high values mean tight binding
Conditions in all cases: dsDNA, one strand shown
GST-Ap-NF-kB RHD = target: T1, GST-Ap-NF-kB RHD (Exaiptasia pallida (Aiptasia), UniProt A0A913YAJ5 2-422)
T1 sequence: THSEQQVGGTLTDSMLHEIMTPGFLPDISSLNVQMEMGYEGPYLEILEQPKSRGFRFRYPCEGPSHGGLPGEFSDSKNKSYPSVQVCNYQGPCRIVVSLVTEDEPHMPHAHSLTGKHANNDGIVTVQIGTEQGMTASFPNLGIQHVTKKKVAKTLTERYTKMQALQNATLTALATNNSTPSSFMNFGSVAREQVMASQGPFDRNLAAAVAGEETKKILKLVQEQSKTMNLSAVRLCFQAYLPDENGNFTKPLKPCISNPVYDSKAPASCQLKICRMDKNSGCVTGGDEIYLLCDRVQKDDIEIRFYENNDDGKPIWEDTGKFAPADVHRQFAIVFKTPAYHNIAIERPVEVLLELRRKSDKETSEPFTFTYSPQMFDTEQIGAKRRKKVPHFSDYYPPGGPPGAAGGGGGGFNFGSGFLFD

[1] = target: T2, GST-Nv-NF-kB (Cys allele) (Nematostella vectensis, UniProt E5G601 2-411)
T2 sequence: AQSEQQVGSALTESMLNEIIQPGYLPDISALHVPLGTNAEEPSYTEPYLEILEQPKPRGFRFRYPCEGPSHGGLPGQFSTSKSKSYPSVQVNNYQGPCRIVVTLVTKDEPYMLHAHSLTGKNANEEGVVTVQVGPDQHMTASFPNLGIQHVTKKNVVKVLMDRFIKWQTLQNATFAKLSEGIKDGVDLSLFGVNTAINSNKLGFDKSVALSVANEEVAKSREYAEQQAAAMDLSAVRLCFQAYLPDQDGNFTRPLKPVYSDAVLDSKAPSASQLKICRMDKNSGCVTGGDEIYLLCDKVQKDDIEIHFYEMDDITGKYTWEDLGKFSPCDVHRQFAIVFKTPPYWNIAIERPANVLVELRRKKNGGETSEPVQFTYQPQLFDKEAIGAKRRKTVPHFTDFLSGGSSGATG

[2] = target: T3, GST-Nv-NF-kB (Ser allele) (Nematostella vectensis, UniProt A7UNT2 2-411)
T3 sequence: T2 sequence with Q21R, C66S, S207N, E215Q, V217A, E225K, A268E, D399E

GST-Co-NF-kB = target: T4, GST-Co-NF-kB (Capsaspora owczarzaki, UniProt F1ARL5 200-546)
T4 sequence: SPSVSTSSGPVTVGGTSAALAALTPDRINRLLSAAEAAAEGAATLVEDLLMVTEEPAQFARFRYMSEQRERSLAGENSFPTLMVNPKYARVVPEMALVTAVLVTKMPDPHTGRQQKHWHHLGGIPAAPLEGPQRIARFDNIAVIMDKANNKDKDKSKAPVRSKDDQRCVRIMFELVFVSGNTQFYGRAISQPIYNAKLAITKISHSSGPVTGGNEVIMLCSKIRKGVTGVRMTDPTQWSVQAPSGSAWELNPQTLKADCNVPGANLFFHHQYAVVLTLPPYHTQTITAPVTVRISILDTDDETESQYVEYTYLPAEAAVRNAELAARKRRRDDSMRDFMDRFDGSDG

GST-Dm-Relish = target: T5, GST-Dm-Relish (Drosophila melanogaster, UniProt Q94527 99-473)
T5 sequence: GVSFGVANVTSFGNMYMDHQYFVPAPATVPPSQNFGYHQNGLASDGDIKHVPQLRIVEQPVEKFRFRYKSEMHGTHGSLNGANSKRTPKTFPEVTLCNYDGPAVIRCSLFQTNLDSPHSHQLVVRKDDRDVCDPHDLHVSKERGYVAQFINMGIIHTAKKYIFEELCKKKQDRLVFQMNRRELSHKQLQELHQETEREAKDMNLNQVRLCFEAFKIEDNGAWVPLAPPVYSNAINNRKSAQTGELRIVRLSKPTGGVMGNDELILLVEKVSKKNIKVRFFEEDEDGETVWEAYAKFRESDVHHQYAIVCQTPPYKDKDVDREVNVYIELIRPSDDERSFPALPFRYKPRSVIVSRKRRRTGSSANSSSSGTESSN

GST-Aq-NF-kB = target: T6, GST-Aq-NF-kB (Amphimedon queenslandica, UniProt A9Y5G7 2-389)
T6 sequence: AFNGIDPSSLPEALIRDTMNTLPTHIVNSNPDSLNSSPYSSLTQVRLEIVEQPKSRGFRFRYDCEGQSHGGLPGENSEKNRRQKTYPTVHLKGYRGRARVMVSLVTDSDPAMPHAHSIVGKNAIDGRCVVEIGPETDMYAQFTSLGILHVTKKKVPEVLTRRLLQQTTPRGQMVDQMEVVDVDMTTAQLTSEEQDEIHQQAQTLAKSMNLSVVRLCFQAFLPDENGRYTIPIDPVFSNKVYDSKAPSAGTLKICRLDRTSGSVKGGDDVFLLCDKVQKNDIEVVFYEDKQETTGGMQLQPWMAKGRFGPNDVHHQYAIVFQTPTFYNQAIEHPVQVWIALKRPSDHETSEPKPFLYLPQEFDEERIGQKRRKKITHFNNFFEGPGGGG

Sequence | binding signal (GST-Ap-NF-kB RHD) [z-score] | binding signal [1] [z-score] | binding signal [2] [z-score] | binding signal (GST-Co-NF-kB) [z-score] | binding signal (GST-Dm-Relish) [z-score] | binding signal (GST-Aq-NF-kB) [z-score]
CCGATTAACATCAATAGTTCCCCTGATGTTAATCGGGTCTTGATTCGCTTGACGCTGCTG | 6.43 | 6.96 | 8.51 | 7.79 | 6.77 | 5.01
CCGATTAACATCAGGGGATACCCTGATGTTAATCGGGTCTTGATTCGCTTGACGCTGCTG | 8.36 | 7.45 | 6.59 | 3.74 | 9.05 | 8.11
CCGATTAACATCACGGGATTTTCTGATGTTAATCGGGTCTTGATTCGCTTGACGCTGCTG | 5.11 | 4.77 | 4.15 | 1.98 | 6.84 | 5.2
CCGATTAACATCAACCCCCCCCATGATGTTAATCGGGTCTTGATTCGCTTGACGCTGCTG | 5.53 | 4.32 | 3.55 | 4.94 | 5.75 | 4.01
CCGATTAACATCAGGGGGGGGACTGATGTTAATCGGGTCTTGATTCGCTTGACGCTGCTG | 7.06 | 5.11 | 4.69 | 4.78 | – | 5.29
CCGATTAACATCAAATTCTCCCCTGATGTTAATCGGGTCTTGATTCGCTTGACGCTGCTG | 5.65 | 6.62 | 7.76 | 8.72 | 2.37 | 5.21
CCGATTAACATCAAAGATTTCCCTGATGTTAATCGGGTCTTGATTCGCTTGACGCTGCTG | 4.23 | 6.33 | 7.19 | 4.84 | 2.9 | 5.13
CCGATTAACATCAGACGTGGGAATGATGTTAATCGGGTCTTGATTCGCTTGACGCTGCTG | 1.19 | 1.45 | 1.48 | 2.5 | – | 2.21
CCGATTAACATCAGGGAATACACTGATGTTAATCGGGTCTTGATTCGCTTGACGCTGCTG | 2.66 | 2.43 | 2.21 | 2.5 | 2.61 | 3.68
CCGATTAACATCAACGTTTCCCCTGATGTTAATCGGGTCTTGATTCGCTTGACGCTGCTG | 5.38 | 6.77 | 10.1 | 7.56 | 2.48 | 4.46
CCGATTAACATCAGAGTTTTCCCTGATGTTAATCGGGTCTTGATTCGCTTGACGCTGCTG | 3.96 | 5.58 | 6.71 | 4.75 | 1.89 | 4.65
CCGATTAACATCAGGGGGGGGTATGATGTTAATCGGGTCTTGATTCGCTTGACGCTGCTG | 5.02 | 2.75 | 3.75 | 5.96 | – | 4.39
CCGATTAACATCAATAAATTCCCTGATGTTAATCGGGTCTTGATTCGCTTGACGCTGCTG | 4.18 | 7.04 | 7.28 | 4.25 | 5.85 | 5.34
CCGATTAACATCAACCAATTCCCTGATGTTAATCGGGTCTTGATTCGCTTGACGCTGCTG | 2.49 | 3.94 | 3.98 | 1.83 | – | 3.16
CCGATTAACATCAGGGGAAGAAATGATGTTAATCGGGTCTTGATTCGCTTGACGCTGCTG | 4.46 | 5.99 | 6.85 | 8.71 | 6.53 | 4.68
CCGATTAACATCAAGGGGGGGTATGATGTTAATCGGGTCTTGATTCGCTTGACGCTGCTG | 4.96 | 3.8 | 3.62 | 5.09 | 4.14 | 4.39
CCGATTAACATCACTTTCCCCCCTGATGTTAATCGGGTCTTGATTCGCTTGACGCTGCTG | 5.84 | 5.86 | 7.31 | 9.03 | 4.29 | 5.34
CCGATTAACATCAGATTATCCCCTGATGTTAATCGGGTCTTGATTCGCTTGACGCTGCTG | 5.35 | 6.05 | 6.87 | 5.37 | 2.63 | 4.98
CCGATTAACATCAGGGGTAACACTGATGTTAATCGGGTCTTGATTCGCTTGACGCTGCTG | 1.82 | 1.03 | 1.27 | 4.28 | – | 2.5
CCGATTAACATCACCCCCACCCCTGATGTTAATCGGGTCTTGATTCGCTTGACGCTGCTG | 3.49 | 2.96 | 1.75 | 4.43 | 3.84 | 3.33
CCGATTAACATCAGGGGAACTAATGATGTTAATCGGGTCTTGATTCGCTTGACGCTGCTG | 4.99 | 5.41 | 6.66 | 6.12 | 4.37 | 4.07
CCGATTAACATCAAATCCCCCCTTGATGTTAATCGGGTCTTGATTCGCTTGACGCTGCTG | 8.14 | 6.82 | 7.98 | 6.62 | 7.95 | 6.8
CCGATTAACATCACATCTTCCCCTGATGTTAATCGGGTCTTGATTCGCTTGACGCTGCTG | 4.99 | 6.11 | 7.12 | 6.39 | 2.45 | 4.78
